Most compounds without a hit are left out; they make up all but 8.1% or so of the library.
ELG1 repair inh = ELG1-dependent DNA repair inhibition | Potency, µM (doses to about 46.1 µM), for the others: at the top dose activity change, negative = inhibition, hits mostly inhibitors | HEK293T ELG1-luciferase reporter, luminescence, 16 h; DNA damage induced by 5-fluorouridine | 330,000 compounds, 2.3% hits | AID 504467; note: % is set by controls: 0 for no effect and ±100 for the full control effect; nearly all actives have a fitted effect of over 55% in size
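DMSO vehicle served as the neutral condition. Each well held 2,000 cells given 5-fluorouridine plus compound; after 16 hr at 37 °C/5% CO2, ONE-Glo was added and luciferase measured 30 min later.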
SW480 rerep = induces DNA re-replication in SW480 colon adenocarcinoma cells; SW480 DNA re-replication, Hoechst DNA content imaging, 48 h; Potency, µM (series often up to 46.1 µM), for inactives: at the top dose re-replication activation, usual class: activators; 340,000 compounds, 1.8% hits; note: % of control where 0% means no effect; nearly all actives have a fitted effect of over 55% in size
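First, 250 cells per well were seeded. Next, compound or vehicle (23 nL) was pinned in, plates sat 48 hr at 37 C. Finally Hoechst was added for 40 min before fluorescence scanning.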
KB-3-1 cytotox = kills parental KB-3-1 adenocarcinoma cells. 400,000 compounds, 1.4% hits. AID 1347075. Potency, µM (doses to about 46.1 µM), usual class: cytotoxic. KB-3-1 viability, CellTiter-Glo ATP luminescence, 72 h; note: % is set by controls: 0 for no effect and ±100 for the full control effect; nearly all actives have a fitted effect of over 60% in size
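Using CellTiter-Glo luminescence, growth of non-resistant KB-3-1 adenocarcinoma cells is assessed 72 h after pin-tool compound addition at 37 °C. Normalized responses across the concentration series yield fitted curves.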
MCF10A rerep = induces DNA re-replication in MCF 10a normal breast cells | MCF 10A DNA re-replication, Hoechst nuclear intensity, 48 h | Potency, µM (highest dose often 46.1 µM), for inactives: at the top dose activity, positive = re-replication, actives largely listed as activators | 350,000 compounds, 2.9% hits | AID 624296; note: % of control where 0% means no effect; nearly all actives have a fitted effect of over 50% in size
KB-V1 MDR tox = kills drug-selected multidrug resistant KB-V1 cells; KB-V1 MDR cells viability, CellTiter-Glo, 72 h; AID 1347076; 400,000 compounds, 3.4% hits; Potency, µM (doses to about 46.1 µM), usual class: cytotoxic; note: % is set by controls: 0 for no effect and ±100 for the full control effect; nearly all actives have a fitted effect of over 60% in size
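Drug-selected KB-V1 cells, grown in DMEM lacking phenol red with 10% FBS, receive compound titrations; after three days at 37 degrees C, surviving cell ATP is quantified by CellTiter-Glo luminescence and responses normalized and curve-fitted.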
* hit, by the source's call; i = inactive; ? = inconclusive; · = not tested or not shown; [ ] = another dose, or the depositor's remark. Calls come from the whole dose curve; as a rule, active = well fitted curve in the direction sought with a large enough effect; inconclusive = small, poorly fitted or top-dose-only effect, or another doubt; inactive = no such curve, though single readings can be large; an effect the other way counts as inactive or inconclusive. Potency is the fitted concentration of half-maximal effect.

SMILES	ELG1 repair inh	SW480 rerep	KB-3-1 cytotox	MCF10A rerep	KB-V1 MDR tox
COCCCNC(=O)c1ccc(Cn2c(=O)c3ccccc3n(Cc3ccccc3C)c2=O)cc1	?	15%	?	119%	?
Cc1cccc(/C=N/NC(=O)c2ccc(NC(=O)c3ccc(F)cc3)cc2)n1	4%	-30%	i	21µM*	i
Cc1nnc2ccc(-c3cccc(NS(=O)(=O)c4ccccc4Cl)c3)nn12	18%	-8%	?	?	i
O=C(CCNS(=O)(=O)c1ccccc1F)NC1CCCCCC1	?	-14%	i	9%	i
CCCCC(=O)Nc1cccc(NC(=O)c2cccc(Br)c2)c1	7.3µM*	-4%	i	-1%	i
Cc1cccc(C(=S)N2CCOCC2)n1	10%	-21%	i	4%	i
O=C1C(=O)N(CNc2ccccn2)c2ccccc21	-10%	12µM*	?	7.3µM*	i
COc1ccc(C=CC(=O)c2ccc([N+](=O)[O-])cc2)cc1	·	-3%	i	-8%	i
Cc1ccc(S(=O)(=O)c2nc(-c3ccccc3Cl)oc2N(C)C)cc1	?	?	18µM*	12%	10µM*
Cc1cccnc1C1=NOC(Cc2ccccc2)C(=O)N1CCOc1ccc(F)cc1 (configuration not stated)	·	·	i	·	i
CCN(CC)CCNC(=O)Cn1nc(Cc2ccncc2)c2ccccc2c1=O	11%	-22%	i	-3%	?
CC(=O)NC(=S)NNC(=O)CCc1ccccc1	-17%	-15%	i	-14%	i
CCOc1cccc(C(=O)Nc2ccc3oc(Cc4ccc(Cl)cc4)nc3c2)c1	18µM*	?	?	?	?
Cc1ccc(C(=O)NC(=S)Nc2ccccc2N2CCCC2)cc1[N+](=O)[O-]	-13%	0%	i	2.6µM*	i
CN(c1ccc([N+](=O)[O-])cc1)c1cc2c(c3c1ccn3C)C1CCC2C1 (configuration not stated)	·	·	i	·	i
Cc1cccc(-c2onc3ccc(C(=O)/C=C/N(C)C)cc23)c1	?	?	i	?	i
Cc1nc(N2CCC(C)CC2)c2c(C)c(C(=O)Nc3ccccc3C(F)(F)F)sc2n1	15µM*	1%	i	9.2µM*	i
CC1=C(C(=O)N2CCOCC2)CC(CC(=O)NCCCCc2ccccc2)C(=O)N1CCC1=CCCCC1 (configuration not stated)	·	·	i	·	?
CCn1ncc(C2=NOC(C(=O)NCc3ccc(Cl)cc3)C2)c1C (configuration not stated)	20%	3.7µM*	2.3µM*	?	4.6µM*
O=C(CCCc1ccccc1)N1CCN(c2ccc([N+](=O)[O-])cc2)CC1	-11%	-12%	i	3%	16µM*
Cc1cc(C)cc(C(=O)N2CCN(Cc3ccc4c(c3)OCO4)CC2)c1	-9%	?	i	1%	i
COC(=O)c1cccc(NC(=O)/C=C/c2ccc([N+](=O)[O-])cc2)c1	?	2%	i	-2%	i
Cc1ccc(OCCNC(=O)C(=O)NCc2ccco2)cc1	3%	10µM*	?	1.6µM*	?
CCCNS(=O)(=O)c1ccc(CCC(=O)N2CCN(c3ccc(OC)cc3)CC2)cc1	-26%	0%	i	4%	21µM*
CCOC(=O)c1sc(NC(=O)CSc2ccccn2)c(C#N)c1C	·	15%	i	21µM*	i
SMILES	ELG1 repair inh	SW480 rerep	KB-3-1 cytotox	MCF10A rerep	KB-V1 MDR tox
CCOc1ccccc1Oc1c(C)oc2cc(OC(=O)N3CCOCC3)ccc2c1=O	2%	-7%	i	3%	23µM*
COc1ccccc1CN1C(=O)[C@@H]2Cc3c([nH]c4ccccc34)C(C)(C)N2C1=O	·	-3%	?	27%	21µM*
CC1(C)CC(=O)c2cc(-c3nc(-c4ccc(Cl)cc4)cs3)c(=O)[nH]c2C1	·	·	i	·	i
CC(O)CNc1nc2c(c(=O)n(C)c(=O)n2C)n1Cc1cccc(Br)c1 (configuration not stated)	0%	-1%	?	?	15µM*
CCOc1ccc(NC(=O)CN2CCN(Cc3ccccc3)S2(=O)=O)cc1	·	·	i	·	i
CCOc1ccc(N2C(=O)CC(SC(=NC)Nc3cccc(F)c3)C2=O)cc1 (configuration not stated)	-22%	-6%	i	-10%	i
COc1cc(C(=O)Nc2ccccc2OCc2cc(=O)n3c(C)csc3n2)cc(OC)c1OC	·	·	i	·	i
O=C(NC1CCCCCC1)C1c2ccccc2C(=O)N1Cc1cccnc1 (configuration not stated)	5%	0%	i	-2%	12µM*
O=C(CCc1ccccc1)NNC(=S)NC(=O)c1ccccc1	14%	3.7µM*	i	3.3µM*	?
Cc1oc(-c2cccc3ccccc23)nc1CN1CCN(c2ncnc3ccccc23)CC1	15µM*	0%	?	?	?
CN1CCN(c2ccccc2NC(=O)c2ccc(-c3ccc(Br)cc3)o2)CC1	?	8.2µM*	?	4.1µM*	?
COc1ccccc1C(=O)NC1CCN(C(=O)Nc2ccc(F)cc2)CC1	-1%	-5%	i	7%	?
CC/C(=C\c1oc2cc3ccccc3cc2[n+]1CC)Nc1ccccc1	-10%	18µM*	i	23µM*	21µM*
O=C(COc1ccccc1[N+](=O)[O-])Nc1cccc(S(=O)(=O)N2CCCC2)c1	16µM*	0%	i	4%	?
CCc1ccc(C(=O)NNc2ccc(C)c(Cl)c2)cc1	18µM*	14%	i	4%	i
COc1cccc(NC(=O)c2oc3ccccc3c2NC(=O)C(C)(C)C)c1	?	?	i	26µM*	i
O=C1CCCc2cc3c(ccc4ccccc43)cc21	·	2%	i	18µM*	i
O=C(COC(=O)C12CC3CC(CC(C3)C1)C2)NCC1CCCO1 (configuration not stated)	·	·	i	·	?
Cc1nc(SCC(=O)NCCc2ccccc2)c2oc3ccccc3c2n1	1%	6%	i	3%	i
O=C(NCc1ccc2c(c1)OCO2)C1CC(c2ccc(Cl)c(Cl)c2)=NO1 (configuration not stated)	?	0%	i	2.6µM*	i
COc1ccc(CN2C(=O)CCC2(C)C(=O)NCc2cccnc2)c(OC)c1 (configuration not stated)	-7%	3%	i	0%	i

Screening results from PubChem.
